Laboratory results published in the supplement of paper PMC12350171.
Structures can show the parent of a compound that is named as a salt. Unmarked numbers belong to inactive results.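 Rule for the calls: active = normalised median growth AUC below 0.1 of DMSO control; inactive = AUC 0.1 or higher.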

Tests used:
Assay in all cases: growth AUC normalised to DMSO control (median) (fraction of control); higher = less growth inhibition, active = hit call of the paper
Conditions in all cases: 20 µM
P. vulgatus RND KO = system: P. vulgatus RND KO
How it was run: (§1)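 After two overnight anaerobic passages, strains were inoculated at OD578 0.01 into mGAM in 96-well plates containing approved-drug library compounds at 20 μM and 1% DMSO. Growth was followed by reading OD578 hourly for 24 h within an anaerobic incubator. Area under the curve, taken by the trapezoidal rule up to the start of stationary phase, was normalised to same-plate vehicle wells, and the median of three biological replicates is listed.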

P. vulgatus WT = system: P. vulgatus WT
How it was run: as §1

[1] = system: S. enterica typhimurium WT
How it was run: as §1

[2] = system: S. enterica typhimurium tolC KO
How it was run: as §1
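Note: active when median AUC fell below 0.1.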

| Compound | growth AUC normalised to DMSO control (P. vulgatus RND KO) | growth AUC normalised to DMSO control (P. vulgatus WT) | growth AUC normalised to DMSO control [1] | growth AUC normalised to DMSO control [2] |
| --- | --- | --- | --- | --- |
| Nc1ccc(S(=O)(=O)Nc2cnc3ccccc3n2)cc1 [Sulfaquinoxaline sodium salt] | 1.01 | 1.04 | 0.985 | 1 |
| O=C(O)CCNC(=O)c1ccccc1 [Betamipron] | 1 | 1.04 | 0.998 | 0.807 |
| CCOc1ccc2nc3cc(N)ccc3c(N)c2c1 [Ethacridine lactate] | 0.999 | 0.961 | 0.991 | 0.977 |
| COC(=O)[C@H](c1ccccc1Cl)N1CCc2sccc2C1 [Clopidogrel] | 0.999 | 0.996 | 1 | 0.914 |
| O=C(O)COc1nn(Cc2ccccc2)c2ccccc12 [Bendazac] | 0.998 | 1.02 | 1 | 0.987 |
| O=c1oc2cc(O)ccc2s1 [Tioxolone] | 1.02 | 1.02 | 0.989 | 0.999 |
| CC(=O)OCC(=O)[C@@]1(O)CC[C@H]2[C@@H]3CCC4=CC(=O)C=C[C@]4(C)[C@@]3(Cl)[C@@H](Cl)C[C@@]21C [Dichlorisone acetate] | 0.976 | 0.97 | 0.989 | 0.956 |
| COc1c(O)cc2c(c1O)[C@@H]1O[C@H](CO)[C@@H](O)[C@H](O)[C@H]1OC2=O [Bergenin] | 1.04 | 1.01 | 1.02 | 0.995 |
| C[C@]12CCC3=C4CCC(=O)C=C4CC[C@H]3[C@@H]1CC[C@@]2(O)CC#N [Dienogest] | 1.03 | 1.04 | 1.02 | 1.02 |
| Nc1c(CC(=O)O)cccc1C(=O)c1ccc(Br)cc1 [Bromfenac] | 1.04 | 1.04 | 1.01 | 0.999 |
| Cn1c(NCCN(CCO)CCCc2ccc([N+](=O)[O-])cc2)cc(=O)n(C)c1=O [Nifekalant] | 1.06 | 1.03 | 1.02 | 1 |
| CC(C)[C@H](N)C(=O)OCC(CO)OCn1cnc2c(=O)nc(N)[nH]c21 (some centres not stated) [Valganciclovir hydrochloride] | 1.04 | 1.08 | 1 | 1 |
| O=C(Oc1ccccc1)c1ccccc1O [Phenyl salicylate] | 1.03 | 1.06 | 1.01 | 0.975 |
| CC(C)OC(=O)C(C(=O)OC(C)C)=C1SC=CS1 [Malotilate] | 0.988 | 0.977 | 1 | 0.899 |
| O=C(c1cc(O)c(O)c(O)c1)c1ccc(O)c(O)c1O [Exifone] | 0.975 | 0.993 | 0.986 | 0.995 |
| CCC(=O)O[C@@H]1CC(=O)O[C@H](C)C/C=C/C=C/[C@H](O)[C@H](C)C[C@H](CC=O)[C@H](O[C@@H]2O[C@H](C)[C@@H](O[C@H]3C[C@@](C)(O)[C@@H](OC(=O)CC)[C@H](C)O3)[C@H](N(C)C)[C@H]2O)[C@H]1OC [Midecamycin] | 0.00894 (active) | 0.0119 (active) | 0.998 | 0.0799 (active) |
| O=c1[nH]c(=O)n(C2CCCO2)cc1F (configuration not stated) [Tegafur] | 1 | 1.01 | 1 | 0.999 |
| C#CCN[C@@H]1CCc2ccccc21 [Rasagiline] | 0.989 | 0.96 | 1 | 0.982 |
| C[C@H]1COc2c(N3CCN(C)CC3)c(F)cc3c(=O)c(C(=O)O)cn1c23 [Levofloxacin] | 0.014 (active) | 0.0149 (active) | 0.00504 (active) | 0.00559 (active) |
| COc1cc(Nc2c(C#N)cnc3cc(OCCCN4CCN(C)CC4)c(OC)cc23)c(Cl)cc1Cl [Bosutinib] | 1 | 0.947 | 1 | 0.98 |
| O=C(Oc1cccc2cccnc12)c1ccccc1 [Benzoxiquine] | 0.935 | 0.934 | 0.994 | 0.968 |
| COc1ccc2cc1Oc1ccc(cc1)C[C@H]1c3c(cc4c(c3Oc3cc5c(cc3OC)CCN(C)[C@@H]5C2)OCO4)CCN1C [Cepharanthine] | 0.999 | 0.973 | 1.02 | 0.998 |

| Compound | growth AUC normalised to DMSO control (P. vulgatus RND KO) | growth AUC normalised to DMSO control (P. vulgatus WT) | growth AUC normalised to DMSO control [1] | growth AUC normalised to DMSO control [2] |
| --- | --- | --- | --- | --- |
| CC(=O)Oc1ccc(C(=C2CCCCC2)c2ccc(OC(C)=O)cc2)cc1 [Cyclofenil] | 0.903 | 0.904 | 0.997 | 0.972 |
| CC(=O)OC(C)OC(=O)C(C)c1ccc(-c2ccccc2)c(F)c1 (configuration not stated) [Flurbiprofen axetil] | 1.09 | 1.1 | 1.01 | 0.856 |
| CC(C)(C)CC(C)(C)c1ccc(O)c(Cc2ccc(Cl)cc2Cl)c1 [Clofoctol] | 0.619 | 0.581 | 0.995 | 1.02 |
| NC(=O)NS(=O)(=O)c1ccc(N)cc1 [Sulfacarbamide] | 0.997 | 1.01 | 0.995 | 1 |
| COc1ccc(-c2noc(CC(=O)O)c2-c2ccc(OC)cc2)cc1 [Mofezolac] | 0.999 | 1.03 | 1.01 | 0.998 |
| Cc1ccc(Nc2c(F)cccc2Cl)c(CC(=O)O)c1 [Lumiracoxib] | 0.985 | 1.01 | 1 | 1 |
| Cc1cn(-c2cc(NC(=O)c3ccc(C)c(Nc4nccc(-c5cccnc5)n4)c3)cc(C(F)(F)F)c2)cn1 [Nilotinib] | 1.03 | 1.05 | 0.994 | 0.984 |
| CN(CCOc1ccc(NS(C)(=O)=O)cc1)CCc1ccc(NS(C)(=O)=O)cc1 [Dofetilide] | 0.985 | 0.992 | 0.999 | 1 |
| CC(C)[C@H]1CC[C@H](C(=O)N[C@H](Cc2ccccc2)C(=O)O)CC1 [Nateglinide] | 0.977 | 0.999 | 0.994 | 0.968 |
| Oc1c(Br)cc(Br)c2cccnc12 [Broxyquinoline] | 0.294 | 0.0591 (active) | 0.986 | 0.561 |
| CC(C)Oc1ccc2c(=O)c(-c3ccccc3)coc2c1 [Ipriflavone] | 1.04 | 1.07 | 0.978 | 0.859 |
| COC(=O)C1=C(C)NC(C)=C(C(=O)O[C@H]2CCN(Cc3ccccc3)C2)[C@H]1c1cccc([N+](=O)[O-])c1 [Barnidipine Hydrochloride] | 1.1 | 1.11 | 0.998 | 0.961 |
| Cc1cc(O)c(C(=O)N[C@@H](C(=O)N[C@@H]2C(=O)N3C(C(=O)O)=C(CSc4nnnn4C)CS[C@H]23)c2ccc(O)cc2)cn1 [Cefpiramide] | 0.0197 (active) | 0.0147 (active) | 0.121 | 0.0047 (active) |
| CC(=O)Nc1ccc(OC(=O)c2ccccc2O)cc1 [Acetaminosalol] | 0.959 | 0.964 | 1 | 0.937 |
| C[C@H](N[C@@H](CCc1ccccc1)C(=O)O)C(=O)N1CCC[C@H]1C(=O)O [Enalaprilat dihydrate] | 0.99 | 0.986 | 0.992 | 0.995 |
| O=C1c2c(O)ccc(O)c2C(=O)c2c(NCCNCCO)ccc(NCCNCCO)c21 [Mitoxantrone dihydrochloride] | 1.11 | 1.04 | 1 | 0.999 |
| C=CCOc1ccc(CC(=O)O)cc1Cl [Alclofenac] | 1.06 | 1.12 | 1 | 0.959 |
| CCOc1ccccc1OCCN[C@H](C)Cc1ccc(OC)c(S(N)(=O)=O)c1 [(R)-Tamsulosin hydrochloride] | 0.997 | 1.01 | 1 | 0.965 |
| COc1c(-c2ccc3cc(NS(C)(=O)=O)ccc3c2)cc(-n2ccc(=O)[nH]c2=O)cc1C(C)(C)C [Dasabuvir] | 0.831 | 0.827 | 1 | 0.94 |
| O=S(=O)(c1cccc2cnccc12)N1CCCNCC1 [Fasudil Hydrochloride] | 1 | 1 | 1 | 1.01 |
| O=C(NC1CCN(CCCCC2(C(=O)NCC(F)(F)F)c3ccccc3-c3ccccc32)CC1)c1ccccc1-c1ccc(C(F)(F)F)cc1 [Lomitapide] | 1.01 | 1.05 | 1.01 | 1 |
